# Where “and” joins values, the source holds several entries; their conditions need not be identical. Identical values can stand only once. Values without a mark were called inactive. Inconclusive results are not listed. Entries that show only a call come without a potency. Calls of active or inactive are those of the source. Unless noted, calls come from the whole dose curve; as a rule, active = well fitted curve in the direction sought with a large enough effect; inconclusive = small, poorly fitted or top-dose-only effect, or another doubt; inactive = no such curve, though single readings can be large; an effect the other way counts as inactive or inconclusive.
# Legend:
# [1] = tested on: C33A; experiment: Primary qHTS to identify gynecologic anti-cancer compounds using libraries of approved drugs and bioactive compounds (AID 1345084); details: Gynecologic cancer cell panel viability, ATPlite luminescence, 48 h; series mostly up to 57.5 µM; note: nearly all actives have a fitted effect of over 55% in size
# In short: (§1)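 Cells, 1,000 per well, were allowed to settle for 16 h at 37 C before compound addition. Five concentrations were tested for 48 h, and viability was read by ATPlite luminescence after 15 min at room temperature.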
# [2] = tested on: CAOV3; experiment: as above; details: Gynecologic cancer cell panel viability, ATPlite luminescence, 48 h; series mostly up to 57.5 µM
# In short: as §1
# [3] = tested on: CASKI; experiment: as above; details: Gynecologic cancer cell panel viability, ATPlite luminescence, 48 h; series mostly up to 57.5 µM
# In short: as §1
# [4] = tested on: Es-2; experiment: as above; details: Gynecologic cancer cell panel viability, ATPlite luminescence, 48 h; series mostly up to 57.5 µM
# In short: as §1
# [5] = tested on: HeLa; experiment: as above; details: Gynecologic cancer cell panel viability, ATPlite luminescence, 48 h; series mostly up to 57.5 µM
# In short: as §1
# [6] = tested on: Hek293T; experiment: as above; details: Gynecologic cancer cell panel viability, ATPlite luminescence, 48 h, control line for the selectivity index; series mostly up to 57.5 µM
# In short: as §1
# [7] = tested on: JEG-3; experiment: as above; details: Gynecologic cancer cell panel viability, ATPlite luminescence, 48 h; series mostly up to 57.5 µM
# In short: as §1
# [8] = tested on: OV90; experiment: as above; details: Gynecologic cancer cell panel viability, ATPlite luminescence, 48 h; series mostly up to 57.5 µM
# In short: as §1
# [9] = tested on: PA-1; experiment: as above; details: Gynecologic cancer cell panel viability, ATPlite luminescence, 48 h; series mostly up to 57.5 µM
# In short: as §1
# [10] = tested on: SKOV3; experiment: as above; details: Gynecologic cancer cell panel viability, ATPlite luminescence, 48 h; series mostly up to 57.5 µM
# In short: as §1
# [11] = tested on: Tov-21-G; experiment: as above; details: Gynecologic cancer cell panel viability, ATPlite luminescence, 48 h; series mostly up to 57.5 µM
# In short: as §1
# [12] = tested on: Tov112D; experiment: as above; details: Gynecologic cancer cell panel viability, ATPlite luminescence, 48 h; series mostly up to 57.5 µM
# In short: as §1
# [13] = Drug repurposing screens with cells derived from glioblastoma tumor samples (AID 1345199); details: GBM patient neurospheres viability, ATP luminescence, 48 h; note: nearly all actives have a fitted effect of over 40% in size; note: potency is the fitted concentration of half-maximal effect
# In short: (§2)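 Four patient lines of CD133+ GBM neurospheres were screened at several concentrations; hits were retested in those lines plus three slower-growing GBM lines, using 48-hour treatment and ATP-based viability.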
# [14] = tested on: astro; experiment: as above; details: viability, ATP luminescence, 48 h; series mostly up to 45.9 µM
# In short: as §2
# [15] = target: Nuclear receptor subfamily 1 group I member 2 (Rattus norvegicus) (UniProt Q9R1A7); experiment: qHTS assay for small molecule activators of the rat pregnane X receptor (rPXR) signaling pathway (AID 651751; call rule not given here); details: rPXR reporter cells, luciferase (One-Glo), 24 h
# Nuclear receptor subfamily 1 group I member 2 (Rattus norvegicus), sequence (Q9R1A7 whole entry, looked up): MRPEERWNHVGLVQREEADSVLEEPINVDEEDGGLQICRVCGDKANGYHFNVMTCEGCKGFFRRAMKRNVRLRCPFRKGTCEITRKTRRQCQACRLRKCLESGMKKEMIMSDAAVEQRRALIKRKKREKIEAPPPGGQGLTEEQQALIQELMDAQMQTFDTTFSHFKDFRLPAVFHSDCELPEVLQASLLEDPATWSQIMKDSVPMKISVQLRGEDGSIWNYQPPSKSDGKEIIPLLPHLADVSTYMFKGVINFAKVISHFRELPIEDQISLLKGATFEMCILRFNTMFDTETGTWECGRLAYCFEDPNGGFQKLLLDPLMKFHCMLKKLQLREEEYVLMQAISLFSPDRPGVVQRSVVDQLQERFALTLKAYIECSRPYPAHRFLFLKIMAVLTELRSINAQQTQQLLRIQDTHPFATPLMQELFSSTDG
# [16] = qHTS assay for small molecule activators of the human pregnane X receptor (PXR) signaling pathway (AID 720659; call rule not given here)
# [17] = at 91.6 µM (top of the series), tumour line B
# [18] = at 91.6 µM (top of the series), tumour line D
# [19] = at 21.2 µM (top of the series), tumour line B
# [20] = at 21.2 µM (top of the series), tumour line D
# [21] = at 45.9 µM (top of the series), tumour line B
# [22] = at 45.9 µM (top of the series), tumour line D
# [23] = at 46 µM (top of the series), tumour line A
compound,measurement,setting,value
c1ccc(N2CCNCC2)cc1,Potency,[1],inactive
same,outcome,[2],inactive
same,outcome,[3],inactive
same,Potency,[4],inactive
same,Potency,[5],inactive
same,outcome,[6],inactive
same,outcome,[7],inactive
same,Potency,[8],inactive
same,Potency,[9],inactive
same,outcome,[10],inactive
same,Potency,[11],inactive
same,Potency,[12],inactive
CN1CC[C@]23c4c5ccc(O)c4O[C@H]2[C@@H](O)C=C[C@H]3[C@H]1C5,Potency,[1],inactive
same,outcome,[2],inactive
same,outcome,[3],inactive
same,Potency,[4],inactive
same,Potency,[5],inactive
same,outcome,[6],inactive
same,outcome,[7],inactive
same,Potency,[8],inactive
same,Potency,[9],inactive
same,outcome,[10],inactive
same,Potency,[11],inactive
same,Potency,[12],inactive
same,Potency,[13]; tumour line A,20 µM (active)
C=CCC1([C@H](C)CCC)C(=O)NC(=O)NC1=O,Potency,[1],inactive
same,outcome,[2],inactive
same,outcome,[3],inactive
same,Potency,[4],inactive
same,Potency,[5],inactive
same,outcome,[6],inactive
same,outcome,[7],inactive
same,Potency,[8],inactive
same,Potency,[9],inactive
same,outcome,[10],inactive
same,Potency,[11],inactive
same,Potency,[12],inactive
same,"activity, negative = cell killing",[13]; [17],-8.55%
same,"activity, negative = cell killing",[13]; [18],-0.262%
same,Potency,[14],inactive
COc1c2c(cc3c1OCO3)CCN(C)C2,Potency,[1],inactive
same,outcome,[2],inactive
same,outcome,[3],inactive
same,Potency,[4],inactive
same,Potency,[5],inactive
same,outcome,[6],inactive
same,outcome,[7],inactive
same,Potency,[8],inactive
same,Potency,[9],inactive
same,outcome,[10],inactive
same,Potency,[11],inactive
same,Potency,[12],inactive
same,"activity, negative = cell killing",[13]; [19],-1.01%
same,"activity, negative = cell killing",[13]; [20],-13.1%
same,Potency,[14],inactive
CCC1(c2ccc(N)cc2)CCC(=O)NC1=O (stereo not drawn),Potency,[1],inactive
same,outcome,[2],inactive
same,outcome,[3],inactive
same,Potency,[4],inactive
same,Potency,[5],inactive
same,outcome,[6],inactive
same,outcome,[7],inactive
same,Potency,[8],inactive
same,Potency,[9],inactive
same,outcome,[10],inactive
same,Potency,[11],inactive
same,Potency,[12],inactive
same,"activity, negative = cell killing",[13]; [21],-18.5%
same,"activity, negative = cell killing",[13]; [22],-18.3%
same,Potency,[14],inactive
C[C@]12CCC(=O)C=C1CC[C@@H]1[C@@H]2CC[C@]2(C)C(=O)CC[C@@H]12,Potency,[1],inactive
same,outcome,[2],inactive
same,outcome,[3],inactive
same,Potency,[4],inactive
same,outcome,[6],inactive
same,outcome,[7],inactive
same,Potency,[8],inactive
same,outcome,[10],inactive
same,Potency,[11],inactive
same,Potency,[12],inactive
same,"activity, negative = cell killing",[13]; [21],-22.1%
same,Potency,[13]; tumour line A,10 µM (active)
same,Potency,[14],inactive
same,max response,[15],5.29% and 4.66%
COP(=S)(OC)Oc1cc(Cl)c(Cl)cc1Cl,Potency,[1],inactive
same,outcome,[2],inactive
same,outcome,[3],inactive
same,Potency,[4],inactive
same,Potency,[5],inactive
same,outcome,[6],inactive
same,outcome,[7],inactive
same,Potency,[8],inactive
same,Potency,[9],inactive
same,outcome,[10],inactive
same,Potency,[11],inactive
same,Potency,[12],inactive
same,"activity, negative = cell killing",[13]; [21],10.9% and 7.75%
same,"activity, negative = cell killing",[13]; [22],-10.8% and 1.81%
same,"activity, negative = cell killing",[13]; [23],-24.7% and -15.3%
same,max response,[15],1.25%
same,outcome,[16],inactive
CC(C)c1c(CN(C)C(C)Cc2ccccc2)n(C)n(-c2ccccc2)c1=O (stereo not drawn),Potency,[1],inactive
same,outcome,[2],inactive
same,outcome,[3],inactive
same,Potency,[4],inactive
same,Potency,[5],inactive
same,outcome,[6],inactive
same,outcome,[7],inactive
same,Potency,[9],inactive
same,outcome,[10],inactive
same,Potency,[11],inactive
same,Potency,[12],inactive
same,"activity, negative = cell killing",[13]; [19],-20.9%
same,"activity, negative = cell killing",[13]; [20],-18.5%
same,Potency,[13]; tumour line A,11.2 µM (active)
CCCCC/C=C\C/C=C\C/C=C\C/C=C\CCCC(=O)NCC(=O)O,Potency,[1],inactive
same,outcome,[2],inactive
same,outcome,[3],inactive
same,Potency,[4],inactive
same,Potency,[5],inactive
same,outcome,[6],inactive
same,outcome,[7],inactive
same,Potency,[8],inactive
same,Potency,[9],inactive
same,Potency,[11],inactive
same,Potency,[12],inactive
same,"activity, negative = cell killing","[13]; at 4.17 µM (top of the series), tumour line A",-24.5%
same,"activity, negative = cell killing","[13]; at 4.17 µM (top of the series), tumour line B",-4.38%
same,"activity, negative = cell killing","[13]; at 4.17 µM (top of the series), tumour line D",-5.18%
CC(C)c1cccc(C(C)C)c1O,Potency,[1],inactive
same,outcome,[2],inactive
same,outcome,[3],inactive
same,Potency,[4],inactive
same,Potency,[5],inactive
same,outcome,[6],inactive
same,outcome,[7],inactive
same,Potency,[8],inactive
same,Potency,[9],inactive
same,outcome,[10],inactive
same,Potency,[11],inactive
same,Potency,[12],inactive
same,"activity, negative = cell killing",[13]; [21],6.49%
same,"activity, negative = cell killing",[13]; [22],2.93%
same,"activity, negative = cell killing",[13]; [23],-26.1%
same,max response,[15],-2.57%
CCN[C@H](C)Cc1cccc(C(F)(F)F)c1,Potency,[1],inactive
same,outcome,[2],inactive
same,outcome,[3],inactive
same,Potency,[4],inactive
same,Potency,[5],inactive
same,outcome,[6],inactive
same,outcome,[7],inactive
same,Potency,[8],inactive
same,Potency,[9],inactive
same,outcome,[10],inactive
same,Potency,[11],inactive
same,Potency,[12],inactive
same,"activity, negative = cell killing",[13]; [17],-5.97%
same,"activity, negative = cell killing",[13]; [18],-5.78%
same,Potency,[14],inactive
CCN(CC)CCc1c[nH]c2ccccc12,Potency,[1],inactive
same,outcome,[2],inactive
same,outcome,[3],inactive
same,Potency,[4],inactive
same,Potency,[5],inactive
same,outcome,[6],inactive
same,outcome,[7],inactive
same,Potency,[9],inactive
same,outcome,[10],inactive
same,Potency,[11],inactive
same,Potency,[12],inactive
same,"activity, negative = cell killing","[13]; at 108 µM (top of the series), tumour line B",-10.6%
same,"activity, negative = cell killing","[13]; at 108 µM (top of the series), tumour line D",-16.4%
same,Potency,[13]; tumour line A,63.1 µM (active)
same,Potency,[14],inactive
O=C1CN=C(c2ccccc2)c2cc([N+](=O)[O-])ccc2N1,Potency,[1],inactive
same,outcome,[2],inactive
same,outcome,[3],inactive
same,Potency,[4],inactive
same,Potency,[5],inactive
same,outcome,[6],inactive
same,outcome,[7],inactive
same,Potency,[8],inactive
same,Potency,[9],inactive
same,outcome,[10],inactive
same,Potency,[11],inactive
same,Potency,[12],inactive
same,"activity, negative = cell killing",[13]; [21],-7.18%
same,"activity, negative = cell killing",[13]; [22],-17.8%
same,Potency,[14],inactive
Nc1ccccc1,Potency,[1],inactive
same,outcome,[2],inactive
same,outcome,[3],inactive
same,Potency,[4],inactive
same,Potency,[5],inactive
same,outcome,[6],inactive
same,outcome,[7],inactive
same,Potency,[8],inactive
same,Potency,[9],inactive
same,outcome,[10],inactive
same,Potency,[11],inactive
same,Potency,[12],inactive
same,"activity, negative = cell killing",[13]; [21],-4.34%
same,"activity, negative = cell killing",[13]; [22],-2.5%
same,"activity, negative = cell killing",[13]; [23],-28.7%
same,max response,[15],-4.01%
same,outcome,[16],inactive
CCCCCCCCCC(=O)O[C@H]1CC[C@H]2[C@@H]3CCC4=CC(=O)CC[C@@H]4[C@H]3CC[C@]12C,Potency,[1],inactive
same,outcome,[2],inactive
same,outcome,[3],inactive
same,Potency,[4],inactive
same,Potency,[5],inactive
same,outcome,[6],inactive
same,outcome,[7],inactive
same,Potency,[8],inactive
same,Potency,[9],inactive
same,outcome,[10],inactive
same,Potency,[11],inactive
same,Potency,[12],inactive
same,"activity, negative = cell killing",[13]; [21],-3.32%
same,"activity, negative = cell killing",[13]; [22],-5.94%
same,Potency,[14],inactive
CN1CC[C@]23c4c5ccc(O)c4O[C@H]2[C@@H](O)CC[C@H]3[C@H]1C5,Potency,[1],inactive
same,outcome,[2],inactive
same,outcome,[3],inactive
same,Potency,[4],inactive
same,Potency,[5],inactive
same,outcome,[6],inactive
same,outcome,[7],inactive
same,Potency,[8],inactive
same,Potency,[9],inactive
same,outcome,[10],inactive
same,Potency,[11],inactive
same,Potency,[12],inactive
same,"activity, negative = cell killing","[13]; at 91.6 µM (top of the series), tumour line A",-29.5%
same,"activity, negative = cell killing",[13]; [17],-3.58%
same,"activity, negative = cell killing",[13]; [18],-23.6%
same,Potency,[14],inactive

# From PubChem BioAssay (NCATS)
